Broadly, the AC50 is the concentration giving half of the maximal activity seen.

Molecules are shown by their SMILES. Records with an inconclusive call do not appear. Active and inactive are the calls of the source. The calls were made as follows, unless noted: active = hit-call score of the fitted dose curve at least 0.9, where 1 is the maximum; inconclusive = response in the unintended direction; inactive = score below 0.9.

human Peripheral-type Benzodiazepine Receptor (PBR), TSPO (gene 706), sequence (P30536 whole entry, looked up): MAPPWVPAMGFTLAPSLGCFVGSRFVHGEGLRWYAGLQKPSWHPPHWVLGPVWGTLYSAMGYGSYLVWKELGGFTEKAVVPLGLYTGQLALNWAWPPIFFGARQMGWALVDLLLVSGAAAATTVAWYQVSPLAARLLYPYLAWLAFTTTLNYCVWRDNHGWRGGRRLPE
Glutamate receptor ionotropic, kainate 1 (Rattus norvegicus), sequence (P22756 whole entry, looked up): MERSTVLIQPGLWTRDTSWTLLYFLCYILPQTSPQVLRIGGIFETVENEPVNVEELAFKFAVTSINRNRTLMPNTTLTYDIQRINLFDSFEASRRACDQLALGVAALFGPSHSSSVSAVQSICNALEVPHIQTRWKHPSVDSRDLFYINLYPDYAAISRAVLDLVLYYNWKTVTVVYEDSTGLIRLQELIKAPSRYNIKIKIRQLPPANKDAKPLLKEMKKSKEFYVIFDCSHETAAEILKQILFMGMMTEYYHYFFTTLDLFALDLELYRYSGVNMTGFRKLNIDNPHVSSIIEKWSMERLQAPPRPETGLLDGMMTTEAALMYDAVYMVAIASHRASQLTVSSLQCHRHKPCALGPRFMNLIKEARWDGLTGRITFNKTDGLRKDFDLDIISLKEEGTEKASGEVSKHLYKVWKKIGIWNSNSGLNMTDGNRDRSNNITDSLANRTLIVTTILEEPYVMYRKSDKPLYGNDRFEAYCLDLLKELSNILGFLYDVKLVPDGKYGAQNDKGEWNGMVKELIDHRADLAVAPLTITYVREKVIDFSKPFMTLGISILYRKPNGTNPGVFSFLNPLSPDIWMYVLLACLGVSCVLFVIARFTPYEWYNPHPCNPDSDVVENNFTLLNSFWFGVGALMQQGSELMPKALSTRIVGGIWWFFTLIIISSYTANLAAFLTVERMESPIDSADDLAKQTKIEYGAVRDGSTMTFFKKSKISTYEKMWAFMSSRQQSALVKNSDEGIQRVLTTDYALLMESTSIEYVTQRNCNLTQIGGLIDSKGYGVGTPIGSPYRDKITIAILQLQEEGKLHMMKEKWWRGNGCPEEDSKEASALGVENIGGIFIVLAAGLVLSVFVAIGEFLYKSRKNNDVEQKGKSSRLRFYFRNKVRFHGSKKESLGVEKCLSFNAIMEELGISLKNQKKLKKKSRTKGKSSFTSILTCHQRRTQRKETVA

One assay addresses human Peripheral-type Benzodiazepine Receptor (PBR), TSPO (gene 706) (UniProt P30536). The assay is described as follows: NVS_MP_hPBR: NovaScreen (NVS) Membrane Protein Assay for human Peripheral-type Benzodiazepine Receptor (PBR) (AID 2283331). The method in brief: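 Radioligand displacement on human colonic cell membranes, 1 h incubation; bound radioactivity by filtration and scintillation counting. Primary screen in duplicate at 25 uM single concentration, actives followed up in concentration series; loss of binding versus DMSO.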
Consider `C=CCOC(=O)c1ccccc1C(=O)OCC=C`, for which the half-maximal activity concentration (AC50) is 25 µM (active).
On to `Nc1ccccc1N`, for which the result was inactive.
`CC=Cc1ccc(O)c(OC)c1`: the AC50 is 17.2 µM (active).
Take `CC(C)c1ccc(C(=O)N=C(N)N)cc1S(C)(=O)=O`: the AC50 was 12.3 µM (active).
As to `Cc1ccc(C(C)C)c(O)c1`, the AC50 is 18.3 µM (active).
As to `Cc1cccc(Nc2cc(Cl)nc(SCC(=O)O)n2)c1C`, the concentration at half-maximal activity (AC50) was 6.49 µM (active).
Regarding `Nc1ccc2c(c1)C(=O)c1ccccc1C2=O`, the molecule was called inactive.
As to `NC(=O)Cn1c(=O)cc(CCN2CCN(c3nccc4sccc34)CC2)c2ccc(F)cc21`, the AC50 was 1.77 µM (active).

Another assay addresses Glutamate receptor ionotropic, kainate 1 (Rattus norvegicus) (UniProt P22756). The assay is described as follows: NVS_IC_rKAR: NovaScreen (NVS) Ion Channel Assay for rat Kainic Acid Receptors (KAR) (AID 2283334; active = hit-call score of the fitted dose curve at least 0.9, where 1 is the maximum; inactive = score below 0.9). How it is done: NVS_IC_rKAR is a biochemical, single-readout assay that uses extracted gene-proteins from Rat forebrain membranes in a tissue-based cell-free assay. Measurements were taken 1 hour after chemical dosing in a 48-well plate.NVS_IC_rKAR is one of one assay component(s) measured or calculated from the NVS_IC_rKAR assay. It is designed to make measurements of radioligand binding, a form of binding reporter, as detected with scintillation counting signals by Filter-based radiodetection technology.Data from the assay component NVS_IC_rKAR was analyzed into 1 assay endpoint. This assay endpoint, NVS_IC_rKAR, was analyzed in the positive analysis fitting direction relative to DMSO as the negative control and baseline of activity. Using a type of binding reporter, loss-of-signal activity can be used to understand changes in the binding as they relate to the gene Grik1. Furthermore, this assay endpoint can be referred to as a primary readout, because the performed assay has only produced 1 assay endpoint. To generalize the intended target to other relatable targets, this assay endpoint is annotated to the ion channel intended target family, where the subfamily is ligand-gated ion channel.
Binding assays used specific radioligands (tritiated, iodinated) with non-radioactive competitive displacement ligands in agonist or antagonist protocols (as indicated) and various reference compounds and inhibitors to titrate specific binding to receptors and transporters. Most enzyme assays (CYPs, kinases, phosphatases, proteases, HDACs) used recombinant protein and specific substrates (fluorescence mostly, some colorimetric and radioactive) and inhibitors, followed by a biochemical separation of substrate and product. All assays for the biochemical HTS were initially run in duplicate at a single concentration (10 uM for CYP450 assays and 25 uM for all others). Assay-chemical combinations meeting a pre-defined threshold (e.g., 30% inhibition and other criteria defined below) were then run in singleton concentration-response format with maximum concentration of 20 uM for CYPs and 50 uM for all others. Each assay was run with positive and negative controls, and concurrent controls on every plate. The follow-up (secondary) screen tested active chemical-pairs in concentration series, as well as a few additional assays not tested in the primary screen, some selected negative inactives, and several cases re-run in the concentration series for confirmatory purposes.
On to `Nc1nc(N)c2nc(CNc3ccc(C(=O)N[C@@H](CCC(=O)O)C(=O)O)cc3)cnc2n1`, for which the outcome was inactive.
The same measure, in the same setting: for `CCCCCCCC=O` the value was “inactive”.
In the case of `CCCCCCC(=O)OCC`, the outcome was inactive.
On the same count and under the same terms, for `COc1cc(S(=O)(=O)O)c(C)cc1N=Nc1c(O)ccc2cc(S(=O)(=O)O)ccc12` the value was “inactive”.

In another assay the target is rat Peripheral-type Benzodiazepine Receptor (PBR), Tspo (gene 24230) (UniProt P16257). The assay is described as follows: NVS_MP_rPBR: NovaScreen (NVS) Membrane Protein Assay for rat Peripheral-type Benzodiazepine Receptor (PBR) (AID 2283335). In outline: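 Radioligand displacement, rat kidney membrane prep, 1 h exposure, filter-based scintillation read; DMSO baseline, loss-of-signal scored. Primary screen at 25 uM in duplicate, actives followed up in concentration series.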
rat Peripheral-type Benzodiazepine Receptor (PBR), Tspo (gene 24230), sequence (P16257 whole entry, looked up): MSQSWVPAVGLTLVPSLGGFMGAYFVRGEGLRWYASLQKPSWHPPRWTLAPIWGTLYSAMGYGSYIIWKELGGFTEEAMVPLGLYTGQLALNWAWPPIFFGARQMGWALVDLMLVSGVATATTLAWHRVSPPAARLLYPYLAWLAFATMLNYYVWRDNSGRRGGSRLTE
For the molecule `C=CCOC(=O)c1ccccc1C(=O)OCC=C`, the outcome was inactive.
With `Nc1ccc(S(=O)(=O)c2ccc(N)cc2)cc1`, the AC50 is 3.28 µM (active).
The same measure, in the same setting: for `CCCCC(CC)COC(=O)CC(C(=O)OCC(CC)CCCC)S(=O)(=O)O` (stereo not drawn) the value was 9.22 µM (active); for `CC=Cc1ccc(O)c(OC)c1`, 3.55 µM (active).
As to `NS(=O)(=O)c1cc2c(cc1Cl)NCNS2(=O)=O`, the result was inactive.
Same read-out and setting: for `CC(C)c1ccc(C(=O)N=C(N)N)cc1S(C)(=O)=O` the value was “inactive”.
With `Cc1ccc(C(C)C)c(O)c1`, the call was inactive.
`Cc1oc(-c2ccccc2)nc1CCOc1cccc2c1ccn2CCC(=O)O`: the AC50 was 46.5 µM (active).
For the molecule `NC(=O)Cn1c(=O)cc(CCN2CCN(c3nccc4sccc34)CC2)c2ccc(F)cc21`, the half-maximal activity concentration (AC50) was 1.6 µM (active).

Tested on in the next assay: not listed separately
The assay is described as follows: NVS_IC_rCaBTZCHL: NovaScreen (NVS) Ion Channel Assay for Calcium Channel, Type L, Benzothiazepine Site (CaBTZCHL) (AID 2283337). In outline:
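Competitive displacement of a site-specific radioligand from rat cortex membranes, measured as signal loss against DMSO baseline by filter radiodetection after 1.5 h. Single-point 25 uM primary screen.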
As to `CCc1c(C(=O)NN2CCCCC2)nn(-c2ccc(Cl)cc2Cl)c1-c1ccc(Br)cc1`, the result was inactive.
For `CN1CCN(Cc2cc(-c3ccc4[nH]c(=O)oc4c3)co2)[C@@H](c2ccc(F)cc2)C1`, the AC50 is 5.34 µM (active).
In the case of `O=C(N[C@@H](Cc1ccccc1)[C@@H](O)C(=O)N1C[C@@H](O)[C@@H](O)C1)c1cc2cc(Cl)ccc2[nH]1`, the result was inactive.
`Oc1ccc2c(c1)OC[C@@H](N1CCC(O)(c3ccc(F)cc3)CC1)[C@H]2O`: the outcome was inactive.
`COc1ccc(S(=O)(=O)N2C(=O)[C@@](c3ccccc3OC)(N3C[C@H](O)C[C@H]3C(=O)N(C)C)c3cc(Cl)ccc32)c(OC)c1`: the AC50 was 3.53 µM (active).
Consider `Cc1nc(-c2ccc3c(c2)CCN(CCC2CCC(NC(=O)/C=C/c4ccc(F)cc4)CC2)CC3)no1` (stereo not drawn), for which the outcome was inactive.
In the case of `COc1cc(S(=O)(=O)O)c(C)cc1N=Nc1c(O)ccc2cc(S(=O)(=O)O)ccc12`, the result was inactive.

Source of the values: PubChem BioAssay (EPA / NIEHS).
